KCNH2 3.1 inh: qHTS for Inhibitors of KCHN2 3.1: Mutant qHTS; AID 720553, 2013; Potassium voltage-gated channel subfamily H member 2, brain isoform KCNH2 3.1 (human); 340,000 tested, 0.95% active; U2OS KCNH2 3.1, thallium flux FluxOr; stronger effect = lower value; activity change, % (tested at about 1.8 µM);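 active = maximum activity change below -70%; inconclusive = maximum activity change from -70% to -50%; inactive = maximum activity change above -50%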;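 note: thallium influx rate constant from kinetic fluorescence after stimulation buffer; % is set by controls: 0 for no effect and ±100 for the full control effect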
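Kinetic fluorescence (2 min after stimulation buffer) measures Tl+ influx through KCNH2 3.1 expressed by viral transduction in U2OS cells; the rate constant is normalized against DMSO controls serving as positive and negative references.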
MCF10A rerep: A quantitative high throughput screen for small molecules that induce DNA re-replication in MCF 10a normal breast cells; MCF 10A DNA re-replication, Hoechst nuclear intensity, 48 h; Potency, µM (highest dose often 46.1 µM), for the others: top-dose activity, positive = re-replication, most hits filed as activators; 350,000 tested, 2.9% active; AID 624296, 2012; note: potency is the fitted concentration of half-maximal effect; % of control where 0% means no effect; nearly all actives have a fitted effect of over 50% in size
KB-V1 MDR tox: qHTS assay for MDR1-selective chemotherapeutics: Primary screen using the drug-selected MDR subline cells KB-V1; KB-V1 MDR cells viability, CellTiter-Glo, 72 h; Potency, µM (top dose mostly 46.1 µM), actives largely listed as cytotoxic; 400,000 tested, 3.4% active; AID 1347076, 2019; note: potency is the fitted concentration of half-maximal effect; % is set by controls: 0 for no effect and ±100 for the full control effect; nearly all actives have a fitted effect of over 60% in size
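KB-V1, DMEM (no phenol red) + 10% FBS; cpd pin-transferred, titration series; 72 h, 37 degrees C; CellTiter-Glo, luminescence. Data normalized, curve-fit.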
SW480 rerep: A quantitative high throughput screen for small molecules that induce DNA re-replication in SW480 colon adenocarcinoma cells; AID 624297, 2012; Potency, µM (series often up to 46.1 µM), for the others: at the highest dose re-replication activation, usual class: activators; 340,000 tested, 1.8% active; SW480 DNA re-replication, Hoechst DNA content imaging, 48 h; note: potency is the fitted concentration of half-maximal effect; % of control where 0% means no effect; nearly all actives have a fitted effect of over 55% in size
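Hoechst fluorescence of nuclei (405 nm excitation, 500-530 nm emission) measured by plate-scanning imager after 48 hr compound exposure at 37 C; re-replication scored as increased number of nuclei with elevated intensity.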
KB-3-1 cytotox: qHTS assay for MDR1-selective chemotherapeutics: Primary screen using the parental adenocarcinoma cell KB-3-1 | KB-3-1 viability, CellTiter-Glo ATP luminescence, 72 h | Potency, µM (doses to about 46.1 µM), most hits filed as cytotoxic | 400,000 tested, 1.4% active; note: potency is the fitted concentration of half-maximal effect; % is set by controls: 0 for no effect and ±100 for the full control effect; nearly all actives have a fitted effect of over 60% in size
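Viability of parental KB-3-1 cells, measured by CellTiter-Glo luminescence, followed a 72 h incubation at 37 °C with pinned compounds in phenol-red-free DMEM containing 10% FBS.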
KCNH2 WT inh: qHTS for Inhibitors of KCHN2 3.1: Wildtype qHTS; 340,000 tested, 0.37% active; U2OS, BacMam KCNH2, thallium flux FluxOr; stronger effect = lower value; activity change, % at 1.84 µM; Voltage-gated inwardly rectifying potassium channel KCNH2 (Homo sapiens), Q12809;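 active = maximum activity change below -70%; inconclusive = maximum activity change between -70% and -50%; inactive = maximum activity change above -50%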; note: % is set by controls: 0 for no effect and ±100 for the full control effect
Target sequence (Q12809 whole entry, looked up): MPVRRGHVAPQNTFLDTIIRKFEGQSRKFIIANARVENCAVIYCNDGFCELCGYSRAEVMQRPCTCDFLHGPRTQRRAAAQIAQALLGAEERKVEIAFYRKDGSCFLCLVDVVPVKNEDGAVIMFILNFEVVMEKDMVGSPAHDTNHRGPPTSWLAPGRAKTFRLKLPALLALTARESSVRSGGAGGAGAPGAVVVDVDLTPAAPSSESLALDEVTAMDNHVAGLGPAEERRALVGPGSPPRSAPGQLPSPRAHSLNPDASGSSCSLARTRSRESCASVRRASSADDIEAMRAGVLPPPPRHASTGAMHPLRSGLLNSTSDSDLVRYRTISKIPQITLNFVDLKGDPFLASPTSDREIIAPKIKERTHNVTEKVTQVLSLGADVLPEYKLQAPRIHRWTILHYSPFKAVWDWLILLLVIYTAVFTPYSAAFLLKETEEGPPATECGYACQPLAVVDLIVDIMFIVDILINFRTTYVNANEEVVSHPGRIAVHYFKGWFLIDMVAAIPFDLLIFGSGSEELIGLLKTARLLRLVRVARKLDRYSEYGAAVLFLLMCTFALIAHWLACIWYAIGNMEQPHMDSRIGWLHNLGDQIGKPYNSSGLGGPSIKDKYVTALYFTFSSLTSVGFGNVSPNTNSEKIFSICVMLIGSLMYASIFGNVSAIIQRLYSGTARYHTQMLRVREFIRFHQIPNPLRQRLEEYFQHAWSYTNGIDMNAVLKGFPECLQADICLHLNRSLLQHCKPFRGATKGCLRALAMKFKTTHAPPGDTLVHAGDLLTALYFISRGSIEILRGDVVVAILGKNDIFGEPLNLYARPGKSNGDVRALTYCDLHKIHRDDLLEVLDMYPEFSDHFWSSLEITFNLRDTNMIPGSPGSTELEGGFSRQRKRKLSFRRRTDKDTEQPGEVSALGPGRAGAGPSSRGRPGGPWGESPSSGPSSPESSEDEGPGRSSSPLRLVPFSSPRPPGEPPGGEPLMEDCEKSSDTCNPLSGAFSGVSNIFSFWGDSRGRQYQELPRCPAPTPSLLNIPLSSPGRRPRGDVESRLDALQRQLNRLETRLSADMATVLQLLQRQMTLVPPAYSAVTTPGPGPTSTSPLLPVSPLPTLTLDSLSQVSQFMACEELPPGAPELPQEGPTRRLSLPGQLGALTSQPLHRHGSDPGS
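U2OS cells were transduced with wild-type KCNH2 virus (2.03 x 10^8 / mL) for 4 h at room temperature, then cultured overnight at 37 C. Thallium flux was read with FluxOr dye. Rate constants were normalized to DMSO controls.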
* = called active by the depositor; i = inactive; ? = inconclusive; / = no result given. This is a sample that favours compounds with a hit; in the whole collection about 7.6% have one here. Unless noted, calls come from the whole dose curve; as a rule, active = well fitted curve in the direction sought with a large enough effect; inconclusive = small, poorly fitted or top-dose-only effect, or another doubt; inactive = no such curve, though single readings can be large; an effect the other way counts as inactive or inconclusive.

SMILES	KCNH2 3.1 inh	MCF10A rerep	KB-V1 MDR tox	SW480 rerep	KB-3-1 cytotox	KCNH2 WT inh
CCN(CC)S(=O)(=O)c1cccc(NC(=O)CN2C(=O)NC3(CCOc4ccccc43)C2=O)c1 (configuration not stated)	-3	13%	i	?	i	-7
Cc1cccc(OCCn2c(SCC(=O)O)nc3ccccc32)c1	/	/	i	/	i	/
CC(=O)N(C(C)=O)c1nc(-c2ccccc2)cn1/N=C/c1ccccc1	-8	12µM*	?	-3%	?	2
COc1ccccc1N=C(C)C1=C(O)CC(c2ccccc2)CC1=O (configuration not stated)	10	?	1.5µM*	2.1µM*	?	3
Cc1ccccc1OCC(=O)Nc1ccc2nc(SCC(=O)N(C)c3ccccc3)sc2c1	/	/	?	/	i	/
O/N=C/c1ccc2ccccc2n1	5	0%	i	-22%	i	-1
CCCCN(C)C(=O)Cn1c(=O)oc2cc(S(=O)(=O)N3CC(C)CC(C)C3)ccc21 (configuration not stated)	-4	10%	i	?	i	7
Cc1cccn2c(=O)c3cc(S(=O)(=O)c4ccc(Br)cc4)c(=N)n(C4CCCCC4)c3nc12	-24	12%	i	?	i	4
CN(C(=O)COc1ccccc1C(=O)NCCc1ccccc1)c1ccccc1	-5	18%	5.2µM*	2%	i	-14
O=C(Nc1ncc(Cc2cccc(Cl)c2)s1)c1cccs1	-25	?	13µM*	14%	?	-10
CC(C)(C)c1ccc(N2C(=O)CSC2c2cccnc2)cc1 (configuration not stated)	-1	2.3µM*	i	10%	i	-7
CCCn1c(C(O)c2ccc3c(c2)OCO3)nc2ccccc21 (configuration not stated)	1	?	i	15µM*	i	14
CCCCOc1ccc(Nc2cc(Cl)ccc2C(=O)O)cn1	8	16µM*	i	7%	i	2
CN(Cc1ccccc1)Cc1nc2c(c(=O)n(C)c(=O)n2C)n1Cc1ccccc1Cl	-8	-3%	9.2µM*	-7%	i	-7
COc1ccc(/C=C2\CCC/C(=C\C=N\N(C)C)C2=O)cc1	7	8.2µM*	?	-22%	i	/
OC(CN1C2=NCCN2c2ccccc21)c1ccccc1 (configuration not stated)	-25	2%	?	-3%	i	3
NNC(=O)Cn1c(-c2nonc2N)nc2ccccc21	0	2%	i	-1%	i	8
CC1=Nc2cc(C(=O)NCCCN3CCN(C)CC3)ccc2Sc2ccc(C)cc21	9	?	i	6%	i	10
CCCn1nc(NC(=O)c2ccncc2)c2cc3ccccc3nc21	-10	5%	i	1%	i	4
O=C(CSc1nnc(NCc2ccccc2)s1)c1ccco1	-5	11%	i	-9%	i	-2
Cc1cc(C)c(C#N)c(SCc2cn3c(C)cccc3n2)n1	-1	-5%	18µM*	/	i	-4
CCC(=O)NC(c1ccc(OC)cc1)c1c(O)ccc2ccccc12 (configuration not stated)	10	20%	?	?	?	-10
CC1=NN(C(=O)c2ccoc2C)C(O)(C(F)(F)F)C1 (configuration not stated)	-3	?	i	-56%	i	-5
C/C(=N\NC(=O)c1nnn(-c2nonc2N)c1-c1ccc(Cl)c(Cl)c1)c1ccncc1	2	10%	i	-1%	i	-5
O=C(Nc1cc(Cl)ccc1Oc1ccccc1)C1=COCCO1	-74*	?	?	2%	i	6
COc1ccc(-c2ccc(-c3noc(C)n3)c(OC)n2)cc1	15	-8%	i	-15%	i	4
